Here are results for 35 compounds from PubChem BioAssay (NCATS).

The structures appear in SMILES notation. Results filed as inconclusive are left out. The source holds several records for some structures; these can differ, active in one and inactive in another. Activity calls are given as the source filed them. Calls come from the whole dose curve; as a rule, active = well fitted inhibition curve with a large enough effect; inconclusive = small, poorly fitted or top-dose-only effect; inactive = flat fitted curve, though single readings scatter.
% is set by controls: 0 for no effect and ±100 for the full control effect; potency is the fitted concentration of half-maximal effect.

The test deals with HEK293. Briefly: Cytotoxic Profiling of Annotated Libraries Using Quantitative High-Throughput Screening (AID 1296008). Note: nearly all actives have a fitted effect of over 60% in size. To be noted: Five cell lines viability, CellTiter-Glo ATP luminescence, 48-72 h; max response: active compounds read low. The source says:
Cell-based phenotypic screening is a commonly used approach to discover biological pathways, novel drug targets, chemical probes and high-quality hit-to-lead molecules. Many hits identified from high-throughput screening campaign are ruled out through a series of follow-up potency, selectivity/specificity, and cytotoxicity assays. Prioritization of molecules with little or no cytotoxicity for a more in-depth downstream evaluation influence the future direction of projects, so cytotoxicity profiling of the screening libraries at early stage is essential for increasing the likelihood of candidate success. […] For the annotated library, we also examined the primary targets and mechanistic pathways regularly associated with cell death. To our knowledge, this is the first study to use high-throughput screening to profile large libraries for cytotoxicity assessment in both normal and cancer cell lines. In summary, the results generated here constitutes a valuable resource for the scientific community and provides insight on identifying cytotoxic compounds with particular mechanisms of action, and prioritizing compounds with suitable cytotoxicity profile for further evaluation.
A pintool (Kalypsys) was used to transfer 23 nL of compound solution to the 1536-well assay plates. After 48 or 72 hr incubation at 37 degree Celsius, 5% CO2 and 95% humidity, 2.5 uL of CellTiter-Glo (Promega) was dispensed into each well using a dispenser (Aspect Automation, St. Paul, MN) with solenoid valves (Lee Valves, Westbrook CT). Plates were left at room temperature for 10 min before imaging the ATP-coupled luminescence using a ViewLux microplate imager (PerkinElmer, Waltham, MA).
For orientation: Cellular ATP, detected with luciferase, serves as a proxy for viable cell number.
In the case of `CC1CCN(c2cc(N3CCN(C)CC3)ccc2NC(=O)c2cc(C#N)c[nH]2)CC1`, the max response was 0.425% (inactive). As for `OCCn1cc(-c2ccc3c(c2)CCC3=NO)c(-c2ccncc2)n1`, the max response is 2.25% (inactive).

In the case of `O=C1NC(=O)C(=Cc2ccc(-c3ccc(F)cc3O)o2)S1`, the max response was -12.7% (inactive). The same measure, in the same setting: the result for `CN1CC(=O)NC1=NC(=O)Nc1cccc(Cl)c1` reads -3.54% (inactive); that for `COc1ccc(CCN(C)CCCOc2ccc(S(=O)(=O)c3[nH]c4ccccc4c3C(C)C)cc2)cc1OC`, -1.95% (inactive). Still for that read-out and setting: the result for `CC[C@H](C=C[C@@H](C)[C@H]1CC[C@H]2[C@@H]3CC=C4C[C@@H](O)CC[C@]4(C)[C@@H]3CC[C@]12C)C(C)C` reads 3.5% (inactive); that for `O=C(Nc1ccccc1)Nc1ccc(-c2ccc(C(=O)[C@H]3CCC[C@H]3C(=O)O)cc2)cc1`, -0.566% (inactive). Turning to `NS(=O)(=O)c1cc(Cl)c(Cl)c(S(N)(=O)=O)c1`, the result was inactive and the max response is 0.982% (inactive). Regarding `CCOC(=O)[C@@H](N)CCC(=O)N[C@@H](CSCc1ccccc1)C(=O)N[C@@H](C(=O)OCC)c1ccccc1`, the max response was -7.26% (inactive).

For the compound `OC[C@H]1O[C@@H](O[C@H]2[C@@H](O)[C@@](O)(CO)O[C@@H]2CO)[C@H](O)[C@@H](O)[C@@H]1O`, the max response is -3.28% (inactive). For `COc1ccc2ccc(=O)oc2c1CC=C(C)C`, the max response was -5% (inactive). The same measure, in the same setting: for `O=C1C(c2c(O)[nH]c3ccccc23)=Nc2ccccc21` the value was -1.42% (inactive). For `C[C@]12CC[C@@H]3c4ccc(O)cc4CC[C@H]3[C@H]1[C@@H](O)[C@@H](O)[C@H]2O`, the compound was classed as inactive. Turning to `CC(C)(OCc1nn(Cc2ccccc2)c2ccccc12)C(=O)O`, the max response was 0.564% (inactive) and the outcome was inactive.

`COc1ccc(-c2ccc3ncc4c(c3c2)n(-c2ccc(N3CCNCC3)c(C(F)(F)F)c2)c(=O)n4C)cn1`: the max response is -112% (inactive) and the Potency was 0.0092 µM (active). With `O=C(NCCCCN1CCOCC1)c1cc2ccccc2o1`, the max response was -14.9% (inactive).

`CN1c2ccccc2C(=O)N2CCc3c([nH]c4ccccc34)C21` (stereo not given): the max response was -2.28% (inactive) and the Potency was 1.64 µM (active). Turning to `O=C(Nc1cccc(Cl)c1)Nc1ncc(CCNc2ncnc3ccsc23)s1`, the Potency was 16.6 µM (active). As for `C=C1c2cccc(O)c2C(O)=C2C(=O)[C@@]3(O)C(O)=C(C(N)=O)C(=O)[C@@H](N(C)C)[C@@H]3[C@@H](O)[C@H]12`, the max response is 0.32% (inactive). `CSc1cccc(Nc2ncc3cc(-c4c(Cl)cccc4Cl)c(=O)n(C)c3n2)c1`: the Potency was 13.2 µM (active). The same measure, in the same setting: for `C[C@@]1(C(=O)Nc2ccc(F)nc2)CCCN1c1nc(Nc2cc(C3CC3)[nH]n2)c2cccn2n1` the value was 3.72 µM (active); for `CNc1nc(-c2ccc3c(N)n[nH]c3c2)cc(N2C[C@@H](C(=O)NC3CCCCC3)CC[C@@H]2C)n1`, 7.43 µM (active).

Take `CN1[C@H]2CC[C@H]1CC(OC(=O)c1c[nH]c3ccccc13)C2` (stereo not given in full): the max response is -1.65% (inactive). Still for that read-out and setting: the result for `FC(F)(F)c1ccc(C=Cc2nc(COc3ccc(CCCCn4ccnn4)cc3)co2)cc1` reads -116% (inactive). For `CCC(C)SSc1ncc[nH]1` (stereo not given), the Potency was 13.2 µM (active). Same read-out and setting: for `CN[C@@H]1CN(c2ccc3c(=O)c(C(=O)O)cn(-c4nccs4)c3n2)C[C@@H]1OC` the value was 1.29 µM (active). As for `Cc1cc2nc3c(=O)[nH]c(=O)nc-3n(CC(O)C(O)C(O)CO)c2cc1C` (stereo not given), the max response is -3.68% (inactive). On to `NC(=O)c1noc([C@H](CCCC2CCCCC2)CC(=O)NO)n1`, for which the Potency was 11.8 µM (active).

Regarding `CC[C@]1(O)C[C@H]2CN(CCC3=c4ccccc4=N[C]3[C@@](C(=O)OC)(c3cc4c(cc3OC)N(C)[C@H]3[C@@](O)(C(N)=O)[C@H](O)[C@]5(CC)C=CCN6CC[C@]43[C@@H]65)C2)C1`, the Potency was 0.0166 µM (active).

Consider `CCN1C[C@H](C)n2c(c(O)c3c(=O)n(Cc4ccc(F)c(Cl)c4)nc(C(=O)NC)c32)C1=O`, for which the compound was classed as inactive and the max response is 1.12% (inactive).

On to `Cc1cccc(-c2[nH]c(C(C)(C)C)nc2-c2ccc3c(c2)OCO3)n1`, for which the Potency is 4.18 µM (active).

Take `COc1ccc2cc1Oc1ccc(cc1)C[C@H]1c3cc(c(OC)cc3CCN1C)Oc1c(OC)c(OC)cc3c1[C@H](C2)N(C)CC3`: the Potency is 11.8 µM (active).

With `COc1cc([C@H]2Oc3cc([C@H]4Oc5cc(O)cc(O)c5C(=O)[C@H]4O)ccc3O[C@H]2CO)ccc1O`, the max response was -13.7% (inactive). As for `CC(C)C[C@H](NC(=O)c1cc2ccccc2s1)C(=O)N1CCN(C(=O)[C@H](CO)NS(=O)(=O)c2ccc(Cl)cc2Cl)CC1`, the Potency was 18.7 µM (active). Same read-out and setting: for `CN(C(Cc1ccc(OS(=O)(=O)c2cccc3cnccc23)cc1)C(=O)N1CCN(c2ccccc2)CC1)S(=O)(=O)c1cccc2cnccc12` (stereo not given) the value was 5.26 µM (active).
